One may read the inhibition as the drop in the measured response relative to a control, in per cent.

Our source for the inhibition values is ChEMBL document CHEMBL3433997, “St. Jude Leishmania screening dataset” (2016).

What all share (type): functional
Test [1] concerns the target Solute carrier family 2, facilitated glucose transporter member 1 (Homo sapiens) (UniProt P11166). Put plainly: ST_JUDE_LEISH: Cytotoxicity at 2uM final concentration against transgenic Leishmania Mexicana promastigotes LmGLUT1 that are glucose transport deficient and complemented with the human glucose transporter GLUT1. Activity is measured by DNA content using SYBR green in vitro.

Test [2] deals with Hexose transporter 1 (Plasmodium falciparum) (UniProt O97467). Put plainly: ST_JUDE_LEISH: Cytotoxicity at 2uM final concentration against transgenic Leishmania Mexicana promastigotes LmPfHT that are glucose transport deficient and complemented with the Plasmodium falciparum hexose transporter. Activity is measured by DNA content using SYBR green in vitro.
In test [3] the target is Glucose transporter (Leishmania mexicana) (UniProt O61059). Kind of test: ST_JUDE_LEISH: Cytotoxicity at 2uM final concentration against transgenic Leishmania Mexicana promastigotes LmGT2 that are glucose transport deficient and complemented with the L. Mexicana glucose transporter 2. Activity is measured by DNA content using SYBR green in vitro.

Chain of Solute carrier family 2, facilitated glucose transporter member 1 (Homo sapiens) (P11166 whole entry): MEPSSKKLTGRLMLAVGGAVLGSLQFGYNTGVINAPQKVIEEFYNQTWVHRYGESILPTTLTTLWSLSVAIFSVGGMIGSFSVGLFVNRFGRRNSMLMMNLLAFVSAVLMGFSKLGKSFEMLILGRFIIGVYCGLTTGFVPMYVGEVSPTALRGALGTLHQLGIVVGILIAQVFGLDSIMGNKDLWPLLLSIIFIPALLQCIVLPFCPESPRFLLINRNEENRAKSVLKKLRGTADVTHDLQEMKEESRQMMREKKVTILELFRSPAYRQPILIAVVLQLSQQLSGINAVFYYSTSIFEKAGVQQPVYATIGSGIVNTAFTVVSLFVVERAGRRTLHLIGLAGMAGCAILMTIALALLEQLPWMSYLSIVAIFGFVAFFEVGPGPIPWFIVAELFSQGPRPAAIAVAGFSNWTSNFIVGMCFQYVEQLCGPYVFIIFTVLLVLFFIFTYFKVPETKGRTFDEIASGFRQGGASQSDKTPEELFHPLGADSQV

On to `Clc1cccc(-c2nc(Nc3ccnc(-c4ccc(CN5CCOCC5)cc4)c3)c3ccccc3n2)c1`, for which the inhibition in test [1] came to 4.42%; in test [2], 3.91%; in test [3], 3.58%.
For `CC(C)(C)c1ccccc1OC(=O)c1ccccc1` the same measures were -1.66%, -1.47% and -0.79%.
For `O=C(N[C@H]1CCN(Cc2ccc(OC3CCN(Cc4ccccc4)CC3)cc2)C1)c1ccc(Cl)c(Cl)c1`, the results for the inhibition in test [1], in test [2] and in test [3] were -0.36%, -1.3% and -1.06%, respectively.
With `COc1ccc(-n2nc(C)c3c2NC(=O)CC3c2ccccc2OCc2ccccc2F)cc1` (stereo unspecified), the inhibition amounted to 11.7% in test [1], 11.4% in test [2] and 9.27% in test [3].
Regarding `CC1CCN(CC[C@H]2CCCN2S(=O)(=O)c2cccc(NC(=O)c3ccc(-c4ccccc4)cc3)c2)CC1`, the inhibition in test [1] is 3.61%; in test [2], 1.72%; in test [3], -0.42%.
Take `COc1cc(CN/C(=N/c2ccc(-c3ccccc3)cc2)Nc2ccc(C#N)cc2O)cc(OC)c1`: the inhibition in test [1] turned out to be 1.7%; in test [2], 0.59%; in test [3], 0.77%.
On to `O=C(/C=C/c1ccc(Cl)c(Cl)c1)NCCCCCN1CCC(c2c[nH]c3ccccc23)CC1`, for which the inhibition in test [1] came to 1.33%; in test [2], 4.32%; in test [3], 3.63%.
As to `CCCCc1ccc2[nH]c(NC(=O)OC)nc2c1`, the results for the inhibition in test [1], in test [2] and in test [3] were 10.2%, 7.79% and 9.56%, respectively.
As to `CCCCOc1cc(C)nc2ccc(NC(=O)COCC(=O)Nc3ccc4nc(C)cc(OCCCC)c4c3)cc12`, the results for the inhibition in test [1], in test [2] and in test [3] were 14.9%, 13.7% and 11.2%, respectively.
As to `CC[C@H](C)CNC(=O)c1cncc(-c2ccc(CN3CCC(N4CCCC4)CC3)cc2)c1`, the inhibition in test [1] was determined as 0.53%; in test [2], 0.26%; in test [3] it was 1.05%.
As to `Cc1ccc(C)c2sc(N3CCN(C(=O)c4ccc([N+](=O)[O-])o4)CC3)nc12`, the inhibition in test [1] was 28.7%; in test [2], 38.4%; in test [3], 7.78%.
Regarding `Cc1ccccc1C(O)CNc1ccnc(Nc2cccc(C#N)c2)n1` (stereo unspecified), the inhibition was 3.5% in test [1], 4.38% in test [2] and 0.24% in test [3].
As to `COc1cccc(C(=O)NCCOc2ccccc2)c1Oc1ccccc1`, the inhibition in test [1] came to 5.14%; in test [2] it was 5.7%; in test [3], 5.15%.
Turning to `Cc1cccc2nc(-c3ccc(-c4ccc(C(=O)NCCN5CCCC5)cc4)s3)[nH]c12`, the inhibition is 1.13% in test [1], 0.54% in test [2] and -0.1% in test [3].
Regarding `N[C@@H](CCNCc1ccc(-c2cccnc2)cc1)Cc1ccc(F)c(F)c1`, the inhibition in test [1] amounted to 0.43%; in test [2], 0.41%; in test [3], 0.4%.
In the case of `COc1cc(Cc2cnc(N)nc2N)cc(OCCNC(=O)OCc2ccccc2)c1OC`, the inhibition in test [1] was -1.11%; in test [2], -1.55%; in test [3], -1.22%.
For the molecule `COc1ccc(CN2CCC(CNCCc3c(Cl)cccc3Cl)CC2)cc1`, the inhibition in test [1] came to 7.06%; in test [2], 8.38%; in test [3], 9.64%.
As to `CS(=O)(=O)Nc1cccc(-c2cnc3[nH]cc(-c4ccc(C(=O)O)c(F)c4)c3c2)c1`, the inhibition in test [1] is -2.02%; in test [2], -1.06%; in test [3], 1.09%.
For `N=C(N)Nc1ccc(NC(=O)Nc2ccc(NC(=N)N)cc2)cc1` the same measures were 0.9%, 0.77% and 0.04%.
As to `O=C(/C=C/c1ccc(Cl)c(Cl)c1)NCCCCCN1CCCC(CNC(=O)Nc2ccc(Oc3ccccc3)cc2)C1` (stereo unspecified), the inhibition is -0.78% in test [1], 0.69% in test [2] and 0.61% in test [3].
In the case of `COc1ccc(Nc2nccc(-c3cccc(NC(=O)c4cc5cc(F)ccc5[nH]4)c3)n2)cc1`, the inhibition was 3.61% in test [1], 0.11% in test [2] and -1.2% in test [3].
For `C=CCc1cc(OC)ccc1OCCCOc1c(C)nc(N)nc1N`, the inhibition in test [1] was determined as 78.2%; in test [2], 77.6%; in test [3], 65.3%.
Regarding `CCN(CCCN1CCCCC1)c1cc(C)nc(Nc2ccc(C)c(F)c2)n1`, the inhibition in test [1] is 5.07%; in test [2] it was 5.06%; in test [3], 6.2%.
The matching figures for `Cc1cc(CNC(c2ccccc2)C2CCC2)cc(C)c1O` (stereo unspecified): 14.2%, 14.3% and 10.1%.
For `COc1ccc(-c2ccccc2OCCCNc2nc(NCCc3ccc(O)cc3)nc(N3CCNCC3)n2)cc1`, the figures for the inhibition in test [1], in test [2] and in test [3] were 1.12%, 3.49% and 2.75%, respectively.
For `Nc1c2c(nc3ccc(C(=O)Nc4cc(I)c(O)c(I)c4)cc13)CCCC2`, the inhibition was found to be 1.22% in test [1], 1.9% in test [2] and 1.74% in test [3].
For `O=C(NC1CCN(Cc2cccc(C(F)(F)F)c2)CC1)c1ccc(-c2cccc(Cl)c2)s1` the same measures were 3.3%, 2.49% and 5.19%.
`COc1cc(Cc2cnc(N)nc2N)cc(OCCCCCCN2C(=O)c3ccccc3C2=O)c1OC`: the inhibition in test [1] came to 7.29%; in test [2], 4.53%; in test [3], 5.48%.
`FC(F)(F)c1ccc2[nH]c(-c3cccc(-c4cccc(CNCc5cnn(-c6ccccc6)n5)c4)c3)nc2c1`: the inhibition in test [1] was 5.47%; in test [2] it was 5.16%; in test [3], 3.27%.
The matching figures for `COc1nc2c(CCN3CCC(NCc4ccc5c(n4)NC(=O)CO5)CC3)c(Cl)cnc2cc1F`: 7.62%, 8.51% and 7.05%.
On to `CCNc1cc(C(=O)N[C@@H](Cc2ccccc2)[C@H](O)CNC(C)CCCC(C)C)cc(N2CCCS2(=O)=O)c1` (stereo partly specified), for which the inhibition in test [1] stood at 2.83%; in test [2] it was 1.89%; in test [3], 2.08%.
`CN(CCN)Cc1ccc(-c2ccc(-c3nc4cc(C(F)(F)F)ccc4[nH]3)s2)cc1`: the inhibition in test [1] is 15.1%; in test [2], 14.8%; in test [3] it was 11.4%.
For `COc1cc2nc(NCC3CCCCC3)nc(NCc3ccccc3)c2cc1OC`, the inhibition in test [1] is 3.26%; in test [2], 4.81%; in test [3], 0.32%.
On to `OC(c1nnc(S)n1-c1ccccc1)C(O)c1nnc(S)n1-c1ccccc1` (stereo unspecified), for which the figures for the inhibition in test [1], in test [2] and in test [3] were 10.1%, 8.57% and 10%, respectively.
Turning to `Cc1cccc2nc(-c3ccc(-c4cccc(C(=O)NCCc5cn(C)cn5)c4)s3)[nH]c12`, the inhibition was determined as 1.8% in test [1], 1.96% in test [2] and 1% in test [3].
Turning to `COc1ccc(CNCc2ccc(-c3ccc(-c4nc5cccc(C)c5[nH]4)s3)cc2)cc1`, the inhibition in test [1] amounted to 18.1%; in test [2], 13.2%; in test [3] it was 12.6%.
Turning to `CCCOc1ccc(-c2nonc2NC(=O)c2ccccc2OC)cc1OCCC`, the inhibition stood at 12% in test [1], 14.6% in test [2] and 10.7% in test [3].
